# PGC1a acetyl inh: PGC1a acetylation modulation, inhibitor mode | U2OS PGC1a acetylation, AlphaScreen anti-acetyl-lysine; with virally co-expressed GCN5 acetyltransferase | inhibition, % at 15.6 µM | hit rate 0.17% among 350,000 | AID 651687;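 active means every replicate shows inhibition of at least 40%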;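 further: 0% = neutral control wells and 100% = positive control wells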
# PAX8 reporter: inhibitors of PAX8 transcriptional activity in RMG-I cells; AID 652154; hit rate 1.2% among 360,000; inhibition, % at 12.6 µM; RMG-I TPO-luciferase reporter, SteadyGlo, 24 h;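 active means mean replicate inhibition at least 60% with every replicate also reaching 60%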;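 further: luciferase light reporting Pax8 driven TPO promoter activity; plate controls were median of neutral control wells for no effect and mitoxantrone controls for full effect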
# Ecoli rRNA inh: selective bacterial rRNA inhibition in E. coli; E. coli WT GFP vs humanized-ribosome RFP mutants, fluorescence, 24 h; hits give low values; DMSO median 0, no signal -100; GFP signal change (wild-type ribosome), % (no concentration beside the values); hit rate 1.6% among 350,000; AID 720706;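 active means significant combined selectivity score with lowered wild-type GFP, culture density cut under 30%, mutant RFP and density less affected; inactive means any of these conditions unmet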
# EWS-Fli block: inhibitors of EWS/Fli oncoprotein transcriptional activity; A673 NR0B1-luciferase reporter, viability-normalised; inhibition, % at 12.6 µM; hit rate 0.67% among 350,000; AID 651661;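 active means mean inhibition of at least 50% after viability correction, with every replicate also passing that limit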;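 further: firefly luciferase signal divided by Alamar Blue viability fluorescence both relative to DMSO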
# LGR2 inh: Drosophila LGR2 receptor signaling inhibition; HEK293 LGR2, CRE-luciferase, bursicon-stimulated, 4 h; AID 720647; hit rate 0.35% among 380,000; inhibition, % at 9.99 µM;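 active means drop in luminescence signal, shown as inhibition above about 50% in the replicate tests, limit read from the data, passing the limit was not always enough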;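 further: agonist challenge used bursicon conditioned medium at about half maximal strength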
# SIRT5 inh: blocks human SIRT5 desuccinylation of peptide; AID 652115; Purified SirT5, succinyl-peptide AMC, trypsin-coupled fluorescence; inhibition, % at 15 µM; Q9NXA8; hit rate 1.1% among 330,000; in the data active means inhibition above about 15%
# Target sequence (Q9NXA8 whole entry, looked up): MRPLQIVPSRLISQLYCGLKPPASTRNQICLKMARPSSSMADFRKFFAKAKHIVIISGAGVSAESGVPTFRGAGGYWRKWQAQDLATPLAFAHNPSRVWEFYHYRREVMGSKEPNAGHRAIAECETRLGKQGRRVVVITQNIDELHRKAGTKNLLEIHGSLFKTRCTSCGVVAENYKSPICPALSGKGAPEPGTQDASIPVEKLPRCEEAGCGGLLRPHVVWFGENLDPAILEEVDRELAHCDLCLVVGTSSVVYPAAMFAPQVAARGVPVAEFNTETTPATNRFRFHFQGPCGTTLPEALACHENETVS
# The depositor's hits bear a star; ? = inconclusive; / = no result given. The list is not random: actives were taken first. Their share in the collection is about 3.4%.
SMILES,PGC1a acetyl inh,PAX8 reporter,Ecoli rRNA inh,EWS-Fli block,LGR2 inh,SIRT5 inh
CCCNC(=O)N(C)C[C@H]1Oc2cc(-c3cncnc3)ccc2S(=O)(=O)N([C@@H](C)CO)C[C@@H]1C,7,-5,7,-6,-20,-9
CN(C)CC(=O)Nc1ccc2c(c1)[C@H]1C[C@H](CC(=O)NCc3ccc(Cl)cc3)O[C@H](CO)[C@H]1O2,5,/,0,5,12,-2
COc1ccccc1C#Cc1cnc2c(c1)C(=O)N([C@@H](C)CO)C[C@H](C)[C@@H](CN(C)C)O2,2,/,2,13,1,31*
C=CCC[C@H](Cc1ccc(F)cc1)C(=O)OC[C@H](Cc1c[nH]c2ccccc12)NC(=O)[C@H](CC=C)CC(=O)N(CCO)Cc1ccccc1,-14,97*,1,23,33,-3
NC(=S)N/N=C\c1ccccc1OCc1ccccc1,-16,2,-26*,28,13,0
Cc1ccc(-c2ccc(CN3C(C(C)C)C(=O)N(Cc4cn(Cc5ccco5)nn4)CCS3(=O)=O)cc2)cc1 (centres undefined),3,17,/,1,12,16*
CCCCCc1c(-c2ccccc2OC)ncn1CCc1ccccc1OC,/,99*,-30,43,?,/
CCCCN(Cc1cc2ccccc2[nH]c1=O)S(=O)(=O)c1ccc(C)cc1,-15,15,-14,-12,9,/
Cc1cc(NC(=O)CSc2nnc3ccc(-c4ccccc4)nn23)no1,9,-2,3,2,-13,26*
CCOc1ccc(CCNC(=O)c2cccc(S(=O)(=O)N3CCCCC3)c2)cc1OCC,-13,31,8,11,14,-3
CC1=C(C(=O)N2CCOCC2)CC(CC(=O)NC2CC2)C(=O)N1CCC1=CCCCC1 (centres undefined),13,4,11,2,0,17*
COc1ccc(/C=C/c2cccc[n+]2C)c(O)c1,-2,19,7,-11,-5,9
CCn1c(SCC(=O)Nc2ccccc2)nc2c(c1=O)SCC2,3,13,/,-5,/,-1
C[C@H](O)C#Cc1cnc2c(c1)C(=O)N([C@@H](C)CO)C[C@@H](C)[C@H](CN(C)Cc1ccc(-c3ccccc3)cc1)O2,19,72*,0,-1,11,8
Cc1cccc(C)c1NC(=S)Nc1c(C)n(C)n(-c2ccccc2)c1=O,/,76*,10,2,-4,/
COc1ccc(-c2cc(C(F)(F)F)nc(SCc3cccc(C(=O)O)c3)n2)cc1,-6,/,-43*,6,2,6
O=C(NCC[C@@H]1CC[C@@H](NC(=O)c2cnccn2)[C@H](CO)O1)Nc1ccc(Cl)cc1,-9,-20,-12,-8,-8,3
O=C(C(=O)N(Cc1ccccc1)Cc1ccccc1)c1c(-c2ccccc2)[nH]c2ccccc12,-2,88*,4,5,11,5
C[C@@H]1CN([C@@H](C)CO)C(=O)c2cc(C#Cc3ccc(F)cc3)cnc2O[C@@H]1CN(C)C,-1,/,-3,-8,11,1
COc1ccc(CC(=O)NCC2CCCN(Cc3ccccc3Cl)C2)cc1 (centres undefined),2,11,-4,4,10,17*
Cc1ccn2c(NC3CCCC3)c(-c3ccncc3)nc2c1,8,4,-7,17,1,-2
Cc1ccc(-c2cnc3c(c2)C(=O)N([C@@H](C)CO)C[C@H](C)[C@@H](CN(C)C(=O)c2cccnc2)O3)cc1,10,/,-2,-5,-4,26*
C[C@@H]1CCCCO[C@@H](CN(C)Cc2ccc(C(F)(F)F)cc2)[C@@H](C)CN([C@H](C)CO)C(=O)c2cc(NS(=O)(=O)c3ccccc3)ccc2O1,17,16,2,-15,6,1
COc1ccc2ccccc2c1/C=N/NC(=O)c1cccc(Br)c1,/,-9,/,5,6,-3
CNC(=S)N1CCN(c2nc(-c3ccc(Cl)cc3)cs2)CC1,/,-22,-25*,-27,-10,-6
SMILES,PGC1a acetyl inh,PAX8 reporter,Ecoli rRNA inh,EWS-Fli block,LGR2 inh,SIRT5 inh
Cc1nc(N2C(=O)C(=O)/C(=C(/O)c3ccccc3)C2c2ccco2)sc1C (centres undefined),/,/,/,/,-8,/
COc1cccc(C2Nc3ccc4ccccc4c3C3=C2C(=O)CCC3)c1O (centres undefined),1,-9,-8,23,3,22*
Cc1ccc(S(=O)(=O)N(C)C[C@H]2OCCCC[C@@H](C)Oc3ccc(NS(=O)(=O)c4ccc(Cl)cc4)cc3C(=O)N([C@@H](C)CO)C[C@H]2C)cc1,-5,73*,0,15,12,22*
Cc1ccc(S(=O)(=O)Nc2ccc3c(c2)C(=O)N([C@@H](C)CO)C[C@H](C)[C@@H](CN(C)S(=O)(=O)c2ccccc2)OCCCC[C@@H](C)O3)cc1,-7,50,11,8,8,19*
CO[C@H]1CC[C@@H]2CCOc3ccc(C#N)cc3C(=O)N(C)C[C@@H](OC)[C@H](C)C(=O)N(C)C[C@H]1O2,/,2,0,-2,19,-4
CCO[C@@H]1OC(C(=O)N2CCN(Cc3ccccc3)CC2)=C[C@H](c2ccc3c(c2)OCO3)[C@H]1CCCO,-6,29,/,2,/,-1
Cn1nnnc1Sc1ncnc2scc(-c3ccsc3)c12,/,98*,-19,22,74*,/
O=C(c1ccc2ccccc2c1)c1c[nH]cc1-c1ccccc1,-18,-28,/,/,/,/
COc1ccc(C(=O)/C=C/C(=O)N(CC(=O)NC2CCCCC2)Cc2ccccc2OC)c(O)c1,/,3,16,?,?,-1
CCN1CCN(C(=O)/C=C/c2ccc(F)cc2)CC1,7,22,-5,-3,-2,18*
C[C@@H]1CN([C@H](C)CO)C(=O)c2cc(NS(=O)(=O)c3cn(C)cn3)ccc2O[C@H]1CN(C)Cc1ccc(C(=O)O)cc1,1,/,4,-6,9,6
CC(=O)N[C@@H]1CC[C@@H](CCNC(=O)C2CC2)O[C@@H]1CO,6,5,-1,2,-1,1
CN(C)C(=O)C[C@@H]1CC[C@@H]2[C@H](COC[C@H](O)CN2S(=O)(=O)c2ccccc2)O1,-1,/,2,/,-10,2
COCCNC(=O)[C@H]1[C@H](CO)[C@H]2Cn3c(ccc(-c4ccccc4F)c3=O)[C@H]2N1C(=O)C1CC1,/,/,3,-5,-3,-7
O=S(=O)(Nc1ccc(F)cc1Cl)c1ccc(-c2cnc(C3CC3)o2)cc1,4,28,-48,57*,6,-4
CNC[C@@H]1Oc2ccc(NS(C)(=O)=O)cc2CC(=O)N(C)C[C@@H]1C,/,/,3,/,/,/

# From PubChem
